# Test results taken from article PMC7862700, “An all-to-all approach to the identification of sequence-specific readers for epigenetic DNA modifications on cytosine”.
# Legend:
# Assay in all cases: DAPPL (digital affinity profiling via proximity ligation, sequencing); 10 mM Tris-HCl pH 7.5, 50 mM NaCl, 1 mM DTT, 4% glycerol, room temperature, 30 min; GST-TFs on glutathione beads, 16-mer random dsDNA library, 0.1% formaldehyde crosslink after washing; high values mean tight binding
# FLI1 = molecular target: T1, FLI1 (Homo sapiens, UniProt Q01543 1-452); settings: protein: recombinant; tags: N-terminal GST; dsDNA, one strand shown
# T1 sequence: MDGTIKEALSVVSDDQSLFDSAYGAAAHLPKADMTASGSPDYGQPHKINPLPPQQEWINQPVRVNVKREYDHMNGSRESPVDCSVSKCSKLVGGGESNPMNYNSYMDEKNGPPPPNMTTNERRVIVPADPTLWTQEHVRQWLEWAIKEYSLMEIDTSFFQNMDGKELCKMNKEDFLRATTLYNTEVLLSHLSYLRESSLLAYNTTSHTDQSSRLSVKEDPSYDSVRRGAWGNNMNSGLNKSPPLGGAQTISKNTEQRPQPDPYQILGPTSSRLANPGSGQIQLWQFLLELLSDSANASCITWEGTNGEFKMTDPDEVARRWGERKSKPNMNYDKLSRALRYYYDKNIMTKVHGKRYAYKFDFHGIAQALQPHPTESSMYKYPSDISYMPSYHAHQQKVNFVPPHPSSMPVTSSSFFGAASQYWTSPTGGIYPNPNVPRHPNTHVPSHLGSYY
# Method in brief: (§1)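 In yeast, human transcription factors were expressed with a GST fusion, then pulled down on glutathione beads and given DNA barcodes. Pooled with a tag-only sample, they were exposed to 200 nmole of a 16-mer random double-stranded DNA library (Tris/NaCl/DTT/glycerol buffer, room temperature, 30 min), washed, crosslinked with 0.1% formaldehyde, proximity-ligated using BsaI/T4 ligase for 1 h at 37 °C, PCR-amplified and read on an Illumina NextSeq500. Each hexamer's frequency of reads for a factor, divided by the matching frequency for the tag-only sample, gives the binding signal.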
# ELK1 = molecular target: T2, ELK1 (Homo sapiens, UniProt P19419 1-428); settings: protein: recombinant; tags: N-terminal GST; dsDNA, one strand shown
# T2 sequence: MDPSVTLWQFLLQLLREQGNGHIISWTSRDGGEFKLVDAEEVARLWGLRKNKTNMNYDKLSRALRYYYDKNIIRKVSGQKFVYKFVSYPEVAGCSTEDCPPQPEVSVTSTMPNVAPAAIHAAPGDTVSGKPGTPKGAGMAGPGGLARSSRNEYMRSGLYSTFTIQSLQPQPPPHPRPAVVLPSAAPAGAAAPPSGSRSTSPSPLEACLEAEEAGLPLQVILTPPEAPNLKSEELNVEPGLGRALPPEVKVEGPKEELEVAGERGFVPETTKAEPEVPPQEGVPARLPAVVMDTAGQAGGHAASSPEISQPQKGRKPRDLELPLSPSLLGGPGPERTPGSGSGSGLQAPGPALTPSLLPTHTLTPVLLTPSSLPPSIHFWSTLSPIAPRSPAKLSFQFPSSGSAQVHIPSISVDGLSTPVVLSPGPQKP
# Method in brief: as §1
# GABPA = molecular target: T3, GABPA (Homo sapiens, UniProt Q06546 1-454); settings: protein: recombinant; tags: N-terminal GST; dsDNA, one strand shown
# T3 sequence: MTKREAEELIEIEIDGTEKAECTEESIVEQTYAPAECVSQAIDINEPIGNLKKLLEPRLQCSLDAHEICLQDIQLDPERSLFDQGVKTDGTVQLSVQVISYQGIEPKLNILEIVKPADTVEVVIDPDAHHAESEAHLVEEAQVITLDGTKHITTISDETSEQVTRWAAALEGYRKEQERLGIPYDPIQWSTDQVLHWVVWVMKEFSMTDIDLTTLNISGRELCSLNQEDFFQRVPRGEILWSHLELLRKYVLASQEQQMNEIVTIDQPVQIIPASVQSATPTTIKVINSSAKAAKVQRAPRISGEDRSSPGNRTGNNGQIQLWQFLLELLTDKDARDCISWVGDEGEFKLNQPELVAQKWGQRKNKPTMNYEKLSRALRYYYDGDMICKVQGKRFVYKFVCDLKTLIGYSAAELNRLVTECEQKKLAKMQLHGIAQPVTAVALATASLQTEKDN
# Method in brief: as §1
# ERG = molecular target: T4, ERG (Homo sapiens, UniProt P11308 1-479); settings: protein: recombinant; tags: N-terminal GST; dsDNA, one strand shown
# T4 sequence: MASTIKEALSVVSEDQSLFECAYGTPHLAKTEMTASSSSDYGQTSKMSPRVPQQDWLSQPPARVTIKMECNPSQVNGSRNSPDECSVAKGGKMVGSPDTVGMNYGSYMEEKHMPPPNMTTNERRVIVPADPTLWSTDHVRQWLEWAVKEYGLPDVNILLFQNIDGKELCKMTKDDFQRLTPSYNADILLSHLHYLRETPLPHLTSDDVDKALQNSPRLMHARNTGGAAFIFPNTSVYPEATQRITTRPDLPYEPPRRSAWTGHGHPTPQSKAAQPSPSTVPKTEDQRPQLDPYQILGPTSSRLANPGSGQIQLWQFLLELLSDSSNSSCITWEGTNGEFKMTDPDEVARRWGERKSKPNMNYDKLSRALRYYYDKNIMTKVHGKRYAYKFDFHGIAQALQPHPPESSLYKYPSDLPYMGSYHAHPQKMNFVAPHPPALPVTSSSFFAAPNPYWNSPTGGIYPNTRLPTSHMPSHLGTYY
# Method in brief: as §1
# ELF1 = ELF1 (Homo sapiens, UniProt P32519 1-619); settings: protein: recombinant; tags: N-terminal GST; dsDNA, one strand shown
# Chain of ELF1 (P32519 whole entry): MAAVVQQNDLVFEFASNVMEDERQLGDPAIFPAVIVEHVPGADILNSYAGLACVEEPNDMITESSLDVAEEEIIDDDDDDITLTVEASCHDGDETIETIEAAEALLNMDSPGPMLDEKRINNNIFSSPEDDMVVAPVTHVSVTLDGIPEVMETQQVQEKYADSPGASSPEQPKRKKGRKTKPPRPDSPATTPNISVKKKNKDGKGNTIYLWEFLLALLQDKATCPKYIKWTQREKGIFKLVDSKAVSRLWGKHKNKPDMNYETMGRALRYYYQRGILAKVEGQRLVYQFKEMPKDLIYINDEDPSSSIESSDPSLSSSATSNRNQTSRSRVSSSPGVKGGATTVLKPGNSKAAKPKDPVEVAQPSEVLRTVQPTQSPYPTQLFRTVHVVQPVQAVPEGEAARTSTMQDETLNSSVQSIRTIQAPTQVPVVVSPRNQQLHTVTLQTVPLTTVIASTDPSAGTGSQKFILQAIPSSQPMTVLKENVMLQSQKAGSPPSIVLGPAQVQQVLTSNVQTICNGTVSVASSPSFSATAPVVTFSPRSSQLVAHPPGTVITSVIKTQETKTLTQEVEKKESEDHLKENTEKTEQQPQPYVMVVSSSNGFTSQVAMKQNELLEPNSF
# Method in brief: as §1
# EHF = molecular target: T5, EHF (Homo sapiens, UniProt Q9NZC4 1-300); settings: protein: recombinant; tags: N-terminal GST; dsDNA, one strand shown
# T5 sequence: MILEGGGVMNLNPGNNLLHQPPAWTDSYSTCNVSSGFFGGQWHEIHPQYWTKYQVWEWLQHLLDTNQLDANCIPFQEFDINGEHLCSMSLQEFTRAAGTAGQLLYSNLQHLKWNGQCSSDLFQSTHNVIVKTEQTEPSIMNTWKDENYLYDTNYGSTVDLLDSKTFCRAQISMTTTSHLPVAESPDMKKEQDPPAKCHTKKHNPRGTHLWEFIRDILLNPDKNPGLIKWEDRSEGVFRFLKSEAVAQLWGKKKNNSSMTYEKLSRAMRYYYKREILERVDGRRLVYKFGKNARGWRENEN
# Method in brief: as §1
# SPI1 = SPI1 (Homo sapiens, UniProt P17947 1-270); settings: protein: recombinant; tags: N-terminal GST; dsDNA, one strand shown
# Method in brief: as §1
# SPIB = SPIB (Homo sapiens, UniProt Q01892 1-262); settings: protein: recombinant; tags: N-terminal GST; dsDNA, one strand shown
# Chain of SPIB (Q01892 whole entry): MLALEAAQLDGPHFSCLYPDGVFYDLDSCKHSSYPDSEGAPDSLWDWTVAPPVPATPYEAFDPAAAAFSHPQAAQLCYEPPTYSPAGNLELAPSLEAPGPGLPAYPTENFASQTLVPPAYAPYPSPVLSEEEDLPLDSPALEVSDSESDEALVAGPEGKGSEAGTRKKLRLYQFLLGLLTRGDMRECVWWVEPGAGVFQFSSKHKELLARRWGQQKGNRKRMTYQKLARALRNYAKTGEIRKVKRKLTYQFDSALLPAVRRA
# Method in brief: as §1
# ELK3 = molecular target: T6, ELK3 (Homo sapiens, UniProt P41970 1-407); settings: protein: recombinant; tags: N-terminal GST; dsDNA, one strand shown
# T6 sequence: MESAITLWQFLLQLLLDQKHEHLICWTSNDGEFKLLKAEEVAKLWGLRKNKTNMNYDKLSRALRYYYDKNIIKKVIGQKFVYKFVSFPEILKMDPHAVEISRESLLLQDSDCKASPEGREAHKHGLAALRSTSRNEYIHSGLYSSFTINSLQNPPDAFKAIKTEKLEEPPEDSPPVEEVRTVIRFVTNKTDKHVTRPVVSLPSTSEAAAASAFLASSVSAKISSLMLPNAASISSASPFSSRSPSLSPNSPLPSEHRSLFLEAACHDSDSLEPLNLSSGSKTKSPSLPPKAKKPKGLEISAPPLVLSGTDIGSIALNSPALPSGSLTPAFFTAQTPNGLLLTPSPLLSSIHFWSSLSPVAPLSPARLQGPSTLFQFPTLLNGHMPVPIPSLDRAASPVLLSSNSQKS
# Method in brief: as §1
# FEV = molecular target: T7, FEV (Homo sapiens, UniProt Q99581 1-238); settings: protein: recombinant; tags: N-terminal GST; dsDNA, one strand shown
# T7 sequence: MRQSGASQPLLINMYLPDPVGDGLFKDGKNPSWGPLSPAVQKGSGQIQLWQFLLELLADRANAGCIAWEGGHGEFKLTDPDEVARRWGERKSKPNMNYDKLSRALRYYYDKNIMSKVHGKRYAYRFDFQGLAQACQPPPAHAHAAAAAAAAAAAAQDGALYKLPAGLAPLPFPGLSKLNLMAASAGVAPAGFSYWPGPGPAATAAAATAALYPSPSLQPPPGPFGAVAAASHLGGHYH
# Method in brief: as §1
# ETV5 = ETV5 (Homo sapiens, UniProt P41161 1-510); settings: protein: recombinant; tags: N-terminal GST; dsDNA, one strand shown
# Chain of ETV5 (P41161 whole entry): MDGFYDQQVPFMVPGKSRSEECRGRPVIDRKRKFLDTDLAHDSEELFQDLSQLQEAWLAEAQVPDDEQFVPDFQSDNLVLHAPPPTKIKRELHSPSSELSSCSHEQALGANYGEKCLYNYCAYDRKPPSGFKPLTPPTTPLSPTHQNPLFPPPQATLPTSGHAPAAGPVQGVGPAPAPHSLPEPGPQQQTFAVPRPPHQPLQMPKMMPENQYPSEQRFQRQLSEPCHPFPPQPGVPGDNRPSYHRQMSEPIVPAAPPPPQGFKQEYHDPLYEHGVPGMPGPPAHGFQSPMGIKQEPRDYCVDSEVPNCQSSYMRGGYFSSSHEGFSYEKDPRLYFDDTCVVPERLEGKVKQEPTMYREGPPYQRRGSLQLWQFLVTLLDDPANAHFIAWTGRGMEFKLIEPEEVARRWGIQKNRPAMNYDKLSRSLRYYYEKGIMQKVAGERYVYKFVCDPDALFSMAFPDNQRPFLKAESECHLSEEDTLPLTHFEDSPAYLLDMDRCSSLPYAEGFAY
# Method in brief: as §1
# HSF1 = HSF1 (Homo sapiens, UniProt Q00613 1-529); settings: protein: recombinant; tags: N-terminal GST; chain copies: 3; dsDNA, one strand shown
# Chain of HSF1 (Q00613 whole entry): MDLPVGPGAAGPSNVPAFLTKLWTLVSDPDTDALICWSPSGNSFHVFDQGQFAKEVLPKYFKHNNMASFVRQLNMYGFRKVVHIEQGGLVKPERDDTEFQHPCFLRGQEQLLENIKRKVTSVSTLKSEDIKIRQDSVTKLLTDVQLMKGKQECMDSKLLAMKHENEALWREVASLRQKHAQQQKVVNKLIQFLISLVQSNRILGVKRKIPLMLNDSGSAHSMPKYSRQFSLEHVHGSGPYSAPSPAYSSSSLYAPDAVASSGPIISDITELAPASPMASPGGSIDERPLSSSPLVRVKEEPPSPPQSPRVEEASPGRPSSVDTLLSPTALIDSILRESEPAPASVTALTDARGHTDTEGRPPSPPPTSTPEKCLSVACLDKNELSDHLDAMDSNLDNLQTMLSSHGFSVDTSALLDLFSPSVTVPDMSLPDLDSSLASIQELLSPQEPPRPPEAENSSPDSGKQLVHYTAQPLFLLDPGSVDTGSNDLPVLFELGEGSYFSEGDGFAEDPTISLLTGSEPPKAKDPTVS
# Method in brief: as §1
# SPIC = molecular target: T8, SPIC (Homo sapiens, UniProt Q8N5J4 1-248); settings: protein: recombinant; tags: N-terminal GST; dsDNA, one strand shown
# T8 sequence: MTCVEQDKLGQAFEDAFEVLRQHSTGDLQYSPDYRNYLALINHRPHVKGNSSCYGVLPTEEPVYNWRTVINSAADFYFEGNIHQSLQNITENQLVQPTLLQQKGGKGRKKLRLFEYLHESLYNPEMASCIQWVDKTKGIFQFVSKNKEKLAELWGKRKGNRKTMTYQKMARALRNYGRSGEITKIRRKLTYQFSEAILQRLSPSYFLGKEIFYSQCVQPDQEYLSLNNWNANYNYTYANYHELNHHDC
# Method in brief: as §1
# ELF4 = ELF4 (Homo sapiens, UniProt Q99607 1-663); settings: protein: recombinant; tags: N-terminal GST; dsDNA, one strand shown
# Chain of ELF4 (Q99607 whole entry): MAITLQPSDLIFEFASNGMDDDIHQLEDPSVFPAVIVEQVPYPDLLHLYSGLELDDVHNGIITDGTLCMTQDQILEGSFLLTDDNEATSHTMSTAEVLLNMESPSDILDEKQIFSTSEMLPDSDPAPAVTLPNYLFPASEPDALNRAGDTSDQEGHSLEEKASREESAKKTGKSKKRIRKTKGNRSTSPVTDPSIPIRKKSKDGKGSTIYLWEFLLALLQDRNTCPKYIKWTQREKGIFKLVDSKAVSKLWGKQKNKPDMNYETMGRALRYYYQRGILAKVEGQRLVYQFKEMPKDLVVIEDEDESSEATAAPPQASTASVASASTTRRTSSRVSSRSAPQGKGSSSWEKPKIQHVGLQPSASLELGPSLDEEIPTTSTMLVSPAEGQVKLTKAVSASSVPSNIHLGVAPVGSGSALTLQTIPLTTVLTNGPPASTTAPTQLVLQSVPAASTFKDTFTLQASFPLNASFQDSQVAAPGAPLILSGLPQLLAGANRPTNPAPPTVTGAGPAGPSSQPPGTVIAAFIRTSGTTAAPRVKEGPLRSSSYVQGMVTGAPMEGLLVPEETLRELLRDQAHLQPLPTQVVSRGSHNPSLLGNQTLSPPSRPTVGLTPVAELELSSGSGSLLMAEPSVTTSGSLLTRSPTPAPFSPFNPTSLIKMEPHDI
# Method in brief: as §1
# ELK4 = molecular target: T9, ELK4 (Homo sapiens, UniProt P28324-2 1-405); settings: protein: recombinant; tags: N-terminal GST; dsDNA, one strand shown
# T9 sequence: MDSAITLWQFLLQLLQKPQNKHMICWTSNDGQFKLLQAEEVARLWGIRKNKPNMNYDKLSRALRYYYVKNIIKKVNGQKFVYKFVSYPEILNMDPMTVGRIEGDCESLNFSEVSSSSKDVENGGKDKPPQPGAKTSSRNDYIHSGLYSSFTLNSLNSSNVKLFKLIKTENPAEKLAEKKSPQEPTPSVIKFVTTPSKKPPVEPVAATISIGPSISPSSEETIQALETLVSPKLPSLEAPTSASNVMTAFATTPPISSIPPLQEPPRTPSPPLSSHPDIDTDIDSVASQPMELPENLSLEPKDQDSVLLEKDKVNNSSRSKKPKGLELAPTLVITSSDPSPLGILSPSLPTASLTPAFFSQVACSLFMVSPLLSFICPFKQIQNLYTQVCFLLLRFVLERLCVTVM
# Method in brief: as §1
# ETV2 = molecular target: T10, ETV2 (Homo sapiens, UniProt O00321 1-342); settings: protein: recombinant; tags: N-terminal GST; dsDNA, one strand shown
# T10 sequence: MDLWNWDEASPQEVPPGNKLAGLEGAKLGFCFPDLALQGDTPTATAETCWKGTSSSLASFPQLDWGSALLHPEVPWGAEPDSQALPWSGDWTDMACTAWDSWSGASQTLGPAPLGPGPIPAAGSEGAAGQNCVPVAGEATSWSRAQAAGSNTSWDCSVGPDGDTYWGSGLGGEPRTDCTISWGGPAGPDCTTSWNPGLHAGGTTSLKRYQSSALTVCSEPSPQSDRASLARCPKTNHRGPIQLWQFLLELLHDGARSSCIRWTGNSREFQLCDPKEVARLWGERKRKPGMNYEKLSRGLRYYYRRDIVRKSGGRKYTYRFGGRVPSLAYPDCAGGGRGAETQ
# Method in brief: as §1
# ELF3 = molecular target: T11, ELF3 (Homo sapiens, UniProt P78545 1-371); settings: protein: recombinant; tags: N-terminal GST; dsDNA, one strand shown
# T11 sequence: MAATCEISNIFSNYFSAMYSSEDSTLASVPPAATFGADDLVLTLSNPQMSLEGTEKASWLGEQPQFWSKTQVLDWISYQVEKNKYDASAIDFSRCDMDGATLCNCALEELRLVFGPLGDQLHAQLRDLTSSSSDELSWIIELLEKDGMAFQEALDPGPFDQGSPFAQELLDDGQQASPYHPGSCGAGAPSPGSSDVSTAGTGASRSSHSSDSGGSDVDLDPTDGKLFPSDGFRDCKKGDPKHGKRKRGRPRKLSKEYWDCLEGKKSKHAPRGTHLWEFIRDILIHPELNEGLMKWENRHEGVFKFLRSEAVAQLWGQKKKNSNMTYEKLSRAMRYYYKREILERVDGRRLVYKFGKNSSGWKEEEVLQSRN
# Method in brief: as §1
# CRX = CRX (Homo sapiens, UniProt O43186 1-299); settings: protein: recombinant; tags: N-terminal GST; dsDNA, one strand shown
# Chain of CRX (O43186 whole entry): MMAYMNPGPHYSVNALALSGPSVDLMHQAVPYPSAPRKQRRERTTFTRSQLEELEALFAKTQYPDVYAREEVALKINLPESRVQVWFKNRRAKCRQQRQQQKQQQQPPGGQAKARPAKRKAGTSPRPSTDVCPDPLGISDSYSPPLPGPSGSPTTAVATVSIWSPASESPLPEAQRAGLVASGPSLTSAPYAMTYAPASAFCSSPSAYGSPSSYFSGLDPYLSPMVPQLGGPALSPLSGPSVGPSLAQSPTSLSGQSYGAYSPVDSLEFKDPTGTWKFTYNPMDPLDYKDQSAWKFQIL
# Method in brief: as §1
# ETV1 = ETV1 (Homo sapiens, UniProt P50549 1-477); settings: protein: recombinant; tags: N-terminal GST; dsDNA, one strand shown
# Chain of ETV1 (P50549 whole entry): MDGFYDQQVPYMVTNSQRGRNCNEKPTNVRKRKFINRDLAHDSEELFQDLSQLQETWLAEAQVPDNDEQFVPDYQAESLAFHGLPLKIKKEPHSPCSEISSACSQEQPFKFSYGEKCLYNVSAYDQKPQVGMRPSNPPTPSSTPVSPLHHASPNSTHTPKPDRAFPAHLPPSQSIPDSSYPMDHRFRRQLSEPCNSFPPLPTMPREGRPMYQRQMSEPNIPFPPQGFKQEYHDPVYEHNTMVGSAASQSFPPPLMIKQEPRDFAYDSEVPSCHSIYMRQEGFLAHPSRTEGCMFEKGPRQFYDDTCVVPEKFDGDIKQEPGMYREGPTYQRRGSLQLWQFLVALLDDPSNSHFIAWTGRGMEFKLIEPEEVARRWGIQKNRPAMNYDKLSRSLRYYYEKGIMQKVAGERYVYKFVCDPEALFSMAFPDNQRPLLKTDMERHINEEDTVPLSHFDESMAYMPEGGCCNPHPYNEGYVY
# Method in brief: as §1
sequence,measurement,setting,value
ATTCCT,binding signal,FLI1,"1.46 fold enrichment (6-mer frequency, TF over GST control)"
same,binding signal,ELK1,"1.37 fold enrichment (6-mer frequency, TF over GST control)"
same,binding signal,GABPA,"1.28 fold enrichment (6-mer frequency, TF over GST control)"
same,binding signal,ERG,"1.27 fold enrichment (6-mer frequency, TF over GST control)"
same,binding signal,ELF1,"1.42 fold enrichment (6-mer frequency, TF over GST control)"
same,binding signal,EHF,"1.34 fold enrichment (6-mer frequency, TF over GST control)"
same,binding signal,SPI1,"1.46 fold enrichment (6-mer frequency, TF over GST control)"
same,binding signal,SPIB,"1.43 fold enrichment (6-mer frequency, TF over GST control)"
same,binding signal,ELK3,"1.3 fold enrichment (6-mer frequency, TF over GST control)"
same,binding signal,FEV,"1.34 fold enrichment (6-mer frequency, TF over GST control)"
same,binding signal,ETV5,"1.39 fold enrichment (6-mer frequency, TF over GST control)"
same,binding signal,HSF1,"1.57 fold enrichment (6-mer frequency, TF over GST control)"
same,binding signal,SPIC,"1.27 fold enrichment (6-mer frequency, TF over GST control)"
same,binding signal,ELF4,"1.39 fold enrichment (6-mer frequency, TF over GST control)"
same,binding signal,ELK4,"1.22 fold enrichment (6-mer frequency, TF over GST control)"
same,binding signal,ETV2,"1.45 fold enrichment (6-mer frequency, TF over GST control)"
same,binding signal,ELF3,"1.2 fold enrichment (6-mer frequency, TF over GST control)"
same,binding signal,CRX,"1.33 fold enrichment (6-mer frequency, TF over GST control)"
same,binding signal,ETV1,"1.28 fold enrichment (6-mer frequency, TF over GST control)"
